# In PubChem BioAssay (NCATS):
# Inconclusive results are not listed. Calls of active or inactive are those of the source. Unless noted, calls follow the shape of the dose curve; as a rule, active = well fitted curve in the direction sought with a large enough effect; inconclusive = small, poorly fitted or top-dose-only effect, or another doubt; inactive = no such curve, though single readings can be large; an effect the other way counts as inactive or inconclusive.
# What was measured:
# [1] = molecular target: Bile acid receptor (Homo sapiens) (UniProt Q96RI1); experiment: qHTS assay for small molecule agonists of farnesoid X receptor signaling (AID 588527; calls by dose curve;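 also: series mostly up to about 77 µM; 0% = vehicle basal and 100% = reference agonist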); details: HEK293T FXR-UAS-bla, beta-lactamase ratio, 16 h; activation: stronger effect = higher value
# How it was run: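 FXR-UAS-bla HEK293T, 10% dialyzed FBS; cpds up to 92 uM titration, 16 h 37 C; CCF4 dye 2 h RT; fluorescence. Normalized to chenodeoxycholic acid 100 uM (100%) and DMSO (0%); Hill fit gives EC50, efficacy.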
# [2] = molecular target: Vitamin D3 receptor (Homo sapiens) (UniProt P11473); experiment: qHTS assay for small molecule agonists of vitamin D receptor signaling (AID 588543; calls by dose curve;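 also: 0% = DMSO basal and 100% = reference agonist control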)
# How it was run: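 Measured: β-lactamase reporter activity (CCF4, 405 nm excitation, 460/530 nm emission) in HEK293T VDR-UAS-bla cells after 16 h compound exposure at 37 °C. Normalization against 50 nM 1α,25-dihydroxyvitamin D3 and DMSO; Hill-fit EC50.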
# [3] = qHTS assay for environmental chemicals that activate the Aryl hydrocarbon Receptor (AhR) signaling pathway (AID 651777); details: 1A2-DRE human hepatoma cells, luciferase, 24 h; activation: stronger effect = higher value; also: % of control where 0% means no effect; nearly all actives have a fitted effect of over 15% in size
# How it was run: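 Measured luciferase activity, read 30 min after One-Glo addition at room temperature, from human hepatoma cells bearing a dioxin response element–CYP1A2 promoter reporter and exposed to compound for 24 hr at 37 C.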
# [4] = molecular target: Peroxisome proliferator-activated receptor alpha (Homo sapiens) (UniProt Q07869); experiment: qHTS assay for small molecule agonists of the peroxisome proliferator-activated receptor alpha (PPARalpha) signaling pathway (AID 651778); details: PathHunter PPARalpha complementation, chemiluminescence, 6 h; max response: stronger effect = higher value; also: % of control where 0% means no effect
# How it was run: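 Chemiluminescence from complemented enzyme reported PPARalpha activation in cells after 6 hr of compound treatment at 37 C. The detection reagent was incubated for 60 min at room temperature, and compounds were scored as agonists.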
# [5] = qHTS assay for small molecule activators of the human pregnane X receptor (PXR) signaling pathway (AID 720659; call rule not given here; also: 0% is about no effect)
# [6] = molecular target: Peroxisome proliferator-activated receptor gamma (Homo sapiens) (UniProt P37231); experiment: qHTS assay for small molecule agonists of peroxisome proliferator-activated receptor gamma signaling (AID 588536; active = well fitted curve in the direction sought with a large enough effect in the signal ratio, with a control signal flat, not every such curve was filed as active; the % refers to the signal ratio;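 also: 0% = DMSO basal wells and 100% = rosiglitazone at 2 µM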)
# How it was run: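 PPAR-gamma-UAS-bla HEK293 cells in medium with 1% charcoal/dextran-treated FBS were exposed to compounds for 16 h at 37 C. Beta-lactamase activity was read with CCF4 substrate (405 nm excitation, 460/530 nm emission).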
# [7] = qHTS assay for small molecule activators of the p53 signaling pathway (AID 651743; active = well fitted activation curve with a large enough effect in the signal ratio, not every such curve was filed as active; the % refers to the signal ratio; also: potency is read from the fitted curve at half-maximal effect; as to activation: series mostly up to about 92 µM; % of control where 0% means no effect); details: HCT-116 p53RE-bla, beta-lactamase FRET ratio, 16 h; activation: stronger effect = higher value
# How it was run: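 Screen for p53 pathway agonists uses stably transfected p53RE-bla HCT-116 cells, 4,000 per well, treated 16 h at 37 C with compounds in DMSO.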
# [8] = qHTS assay for small molecule activators of the nuclear factor-kappa B (NF-kB) signaling pathway (AID 651749; active = well fitted activation curve with a large enough effect in the signal ratio; the % refers to the signal ratio; also: series mostly up to about 77 µM; % of control where 0% means no effect); details: NF-kB-bla ME-180 cells, beta-lactamase FRET ratio, 16 h; activation: stronger effect = higher value
# How it was run: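 Stably transfected ME-180 line; NF-kB response element upstream of beta-lactamase. Treatment: compound or DMSO, 16 hr. Detection: fluorescent FRET substrate.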
# [9] = qHTS assay for cell viability of HEK293 cells (AID 743288); details: ATP luminescence (CellTiter-Glo), 18 h; max response: stronger effect = lower value; also: % is scaled to controls: 0 for no effect and ±100 for the full control effect; nearly all actives have a fitted effect of over 50% in size
# How it was run: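 Luminescent ATP quantitation served as the viability read-out. Cells (parental HEK293, 2,000/well) received compounds after at least 5 h at 37 C and were exposed for 18 h before a 30 min room-temperature reagent step.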
# [10] = molecular target: Glucocorticoid receptor (Homo sapiens) (UniProt P04150); experiment: qHTS assay for small molecule agonists of glucocorticoid receptor signaling (AID 588532; active = well fitted curve in the direction sought with a large enough effect in the signal ratio, with a control signal flat; the % refers to the signal ratio;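 also: 100% = dexamethasone at 0.1 µM and 0% = DMSO only wells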); details: HeLa MMTV-bla, beta-lactamase ratio, agonist, 18 h; activation: stronger effect = higher value, percent of dexamethasone control, DMSO zero
# How it was run: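 Using MMTV-bla HeLa cells in medium with 1% stripped FBS and 25 mM HEPES, compounds were titrated and incubated overnight-length (18 h). Beta-lactamase cleavage of CCF4 was quantified by dual-emission fluorescence.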
# [11] = molecular target: Glucocorticoid receptor (Homo sapiens) (UniProt P04150); experiment: qHTS assay for small molecule antagonists of glucocorticoid receptor signaling (AID 588533; active = well fitted inhibition curve with a large enough effect in the signal ratio, with a control signal flat, not every such curve was filed as active; the % refers to the signal ratio;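 also: cells stimulated with 2 nM dexamethasone as agonist; % is scaled to controls: 0 for no effect and ±100 for the full control effect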)
# How it was run: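 Antagonist-mode qHTS: compound titrations added to GRE-bla HeLa cells, then dexamethasone 2 nM final; 18 h, 37 C. CCF4 FRET fluorescence normalized to dexamethasone and DMSO; IC50 from Hill fit.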
# [12] = molecular target: Peroxisome proliferator-activated receptor delta (Homo sapiens) (UniProt Q03181); experiment: qHTS assay for small molecule agonists of peroxisome proliferator-activated receptor delta signaling (AID 588534; calls by dose curve;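 also: 0% = DMSO basal wells and 100% = positive control agonist at 10 µM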)
# How it was run: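 Reporter cells were plated and held 5 hrs at 37 C before compounds were added. After 18 hrs at 37 C, CCF4 dye was loaded for 2 hrs at RT and fluorescence measured.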
# [13] = qHTS assay for small molecule antagonists of peroxisome proliferator-activated receptor delta signaling (AID 588535; active = well fitted inhibition curve with a large enough effect in the signal ratio, with a control signal flat, not every such curve was filed as active; the % refers to the signal ratio;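 as to max response: cells co-treated with a PPAR-delta agonist as stimulator during compound exposure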); details: HEK293T PPARd-UAS-bla, beta-lactamase FRET ratio, 18 h; 460 nm channel
# How it was run: (§1)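 Cell-based beta-lactamase assay in antagonist mode: 4000 HEK293T PPAR-delta-UAS-bla cells per well, 5 hr preincubation then 18 hr compound incubation at 37 C. IC50 obtained by Hill equation fitting.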
# [14] = molecular target: Peroxisome proliferator-activated receptor delta (Homo sapiens) (UniProt Q03181); experiment: as above
# How it was run: as §1
# [15] = molecular target: Peroxisome proliferator-activated receptor gamma (Homo sapiens) (UniProt P37231); experiment: qHTS assay for small molecule antagonists of peroxisome proliferator-activated receptor gamma signaling (AID 588537; active = well fitted inhibition curve with a large enough effect in the signal ratio, with a control signal flat, not every such curve was filed as active; the % refers to the signal ratio;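 also: reporter cells co-stimulated with 50 nM rosiglitazone agonist during compound treatment; % of control where 0% means no effect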)
# How it was run: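 Inhibitors of agonist-stimulated UAS-bla reporter activity were sought in HEK293 cells; rosiglitazone (50 nM) defined full signal and DMSO baseline. Curves fitted to Hill model gave IC50 and efficacy.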
# [16] = molecular target: Vitamin D3 receptor (Homo sapiens) (UniProt P11473); experiment: qHTS assay for small molecule antagonists of vitamin D receptor signaling (AID 588541; calls by dose curve;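 also: receptor activated by calcitriol during compound treatment; series mostly up to about 77 µM; % is scaled to controls: 0 for no effect and ±100 for the full control effect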)
# How it was run: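 Antagonist-mode beta-lactamase reporter assay: HEK293T VDR-UAS-bla cells were exposed to titrated compound alongside 1-alpha,25-dihydroxyvitamin D3 at 3 nM final for 16 h. Values were normalized to the 50 nM agonist control and DMSO basal, with IC50 and efficacy from Hill equation fits.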
# [17] = molecular target: Thyroid hormone receptor beta (Homo sapiens) (UniProt P10828); experiment: qHTS assay for small molecule agonists of thyroid hormone receptor beta signaling (AID 588545; calls by dose curve;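 also: 0% = DMSO only and 100% = 10 nM T3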)
# How it was run: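 TR-UAS-bla-GripTite HEK 293 cells in medium with 2% charcoal/dextran FBS, 0.1 mM NEAA and 1 mM sodium pyruvate were treated with titrated compounds for 18 hrs at 37 C. Beta-lactamase reporter was read with CCF4 dye (ex 405, em 460/530 nm); EC50 from Hill fits.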
# [18] = qHTS assay for small molecule antagonists of retinoid X receptor alpha signaling (AID 588546; active = well fitted inhibition curve with a large enough effect in the signal ratio, with a control signal flat, not every such curve was filed as active; the % refers to the signal ratio;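 also: cells stimulated with 9-cis-retinoic acid as agonist; % is scaled to controls: 0 for no effect and ±100 for the full control effect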); details: HEK293T RXRa-UAS-bla, beta-lactamase ratio, antagonist mode; measured here: W530 green channel, cytotoxicity proxy
# How it was run: (§2)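 Beta-lactamase reporter inhibition, read as CCF4 fluorescence ratio (ex 405, em 460/530 nm) after 2 h at RT. HEK293T UAS-bla cells, 2500/well, were stimulated with 9-cis-RA at 500 or 100 nM final alongside test compound for 18 h at 37 C.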
# [19] = molecular target: Retinoic acid receptor RXR-alpha (Homo sapiens) (UniProt P19793); experiment: as above; details: HEK293T RXRa-UAS-bla, beta-lactamase ratio, antagonist mode
# How it was run: as §2
# [20] = molecular target: Thyroid hormone receptor beta (Homo sapiens) (UniProt P10828); experiment: qHTS assay for small molecule antagonists of thyroid hormone receptor beta signaling (AID 588547; active = well fitted inhibition curve with a large enough effect in the signal ratio, with a control signal flat, not every such curve was filed as active; the % refers to the signal ratio;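 also: cells stimulated with 0.4 nM T3 agonist during compound exposure; series mostly up to about 77 µM; % is scaled to controls: 0 for no effect and ±100 for the full control effect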); details: TR-UAS-bla HEK293, beta-lactamase ratio, antagonist mode, 18 h
# How it was run: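 Inhibition of T3-driven (0.4nM final) beta-lactamase reporter activity was measured over 0.59 nM to 92 uM compound after 18 h at 37 C. The cells were GripTite HEK293 TR-UAS-bla in charcoal/dextran-stripped serum, with CCF4 ratio read-out and IC50 from Hill fits.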
# [21] = qHTS assay for small molecule agonists of the antioxidant response element (ARE) signaling pathway (AID 651741; active = well fitted activation curve with a large enough effect in the signal ratio; the % refers to the signal ratio; also: potency is read from the fitted curve at half-maximal effect)
# How it was run: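 Seeding 2,000 ARE-bla HepG2 cells per well preceded a 5 h incubation at 37 C/5% CO2 and a 16 h compound exposure at 37 C. Beta-lactamase reporter activity was then quantified by fluorescence after 2 h with LiveBLAzer B/G FRET substrate.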
# [22] = qHTS assay for small molecule agonists of the antioxidant response element (ARE) signaling pathway measured by Nrf2-dependant transcriptional activity - cell viability counter screen (AID 720653; active = well fitted curve in the direction sought with a large enough effect in the repeat runs; an effect the other way counts as inactive or inconclusive; also: % is scaled to controls: 0 for no effect and ±100 for the full control effect); details: ARE-bla HepG2 viability, CellTiter-Glo ATP luminescence, 16 h; max response: stronger effect = lower value
# How it was run: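 Cytotoxicity counter screen: intracellular ATP quantified by CellTiter-Glo luminescence in the same ARE-bla HepG2 plates, after 16 h compound exposure and a 2 h beta-lactamase substrate step.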
# [23] = qHTS assay for cell viability of the p53RE-bla HCT-116 cell line (AID 743292); also: % is scaled to controls: 0 for no effect and ±100 for the full control effect; nearly all actives have a fitted effect of over 55% in size
# How it was run: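 Intracellular ATP of p53RE-bla HCT-116 cells measured by luciferase luminescence following 16 h compound incubation at 37 C; DMSO-only wells served as vehicle controls.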
# [24] = molecular target: Nuclear receptor subfamily 1 group I member 2 (Rattus norvegicus) (UniProt Q9R1A7); experiment: qHTS assay for small molecule activators of the rat pregnane X receptor (rPXR) signaling pathway (AID 651751; call rule not given here; also: 0% is about no effect); details: rPXR reporter cells, luciferase (One-Glo), 24 h
# Nuclear receptor subfamily 1 group I member 2 (Rattus norvegicus), sequence (Q9R1A7 whole entry, looked up): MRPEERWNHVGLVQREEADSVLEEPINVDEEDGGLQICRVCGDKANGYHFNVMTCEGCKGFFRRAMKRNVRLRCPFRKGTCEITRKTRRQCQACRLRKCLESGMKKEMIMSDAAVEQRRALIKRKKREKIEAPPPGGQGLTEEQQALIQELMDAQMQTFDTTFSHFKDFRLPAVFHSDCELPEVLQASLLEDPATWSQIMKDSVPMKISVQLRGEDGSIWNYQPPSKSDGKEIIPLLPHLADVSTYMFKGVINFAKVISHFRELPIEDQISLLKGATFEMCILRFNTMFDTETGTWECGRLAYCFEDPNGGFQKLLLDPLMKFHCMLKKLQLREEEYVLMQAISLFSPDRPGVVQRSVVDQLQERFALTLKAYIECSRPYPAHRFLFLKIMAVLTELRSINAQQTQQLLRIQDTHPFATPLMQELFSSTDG
# Vitamin D3 receptor (Homo sapiens), sequence (P11473 whole entry, looked up): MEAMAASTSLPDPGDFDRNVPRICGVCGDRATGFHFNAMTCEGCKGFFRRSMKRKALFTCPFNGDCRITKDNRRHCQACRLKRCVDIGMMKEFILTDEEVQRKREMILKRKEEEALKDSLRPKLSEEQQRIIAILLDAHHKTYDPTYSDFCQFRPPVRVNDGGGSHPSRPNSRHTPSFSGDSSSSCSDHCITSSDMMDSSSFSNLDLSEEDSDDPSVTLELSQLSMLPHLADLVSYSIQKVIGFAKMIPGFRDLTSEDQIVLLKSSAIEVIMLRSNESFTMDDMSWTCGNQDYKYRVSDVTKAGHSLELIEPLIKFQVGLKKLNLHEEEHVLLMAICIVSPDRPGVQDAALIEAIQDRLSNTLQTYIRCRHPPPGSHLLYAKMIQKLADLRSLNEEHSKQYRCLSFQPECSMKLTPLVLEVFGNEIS
# Peroxisome proliferator-activated receptor alpha (Homo sapiens), sequence (Q07869 whole entry, looked up): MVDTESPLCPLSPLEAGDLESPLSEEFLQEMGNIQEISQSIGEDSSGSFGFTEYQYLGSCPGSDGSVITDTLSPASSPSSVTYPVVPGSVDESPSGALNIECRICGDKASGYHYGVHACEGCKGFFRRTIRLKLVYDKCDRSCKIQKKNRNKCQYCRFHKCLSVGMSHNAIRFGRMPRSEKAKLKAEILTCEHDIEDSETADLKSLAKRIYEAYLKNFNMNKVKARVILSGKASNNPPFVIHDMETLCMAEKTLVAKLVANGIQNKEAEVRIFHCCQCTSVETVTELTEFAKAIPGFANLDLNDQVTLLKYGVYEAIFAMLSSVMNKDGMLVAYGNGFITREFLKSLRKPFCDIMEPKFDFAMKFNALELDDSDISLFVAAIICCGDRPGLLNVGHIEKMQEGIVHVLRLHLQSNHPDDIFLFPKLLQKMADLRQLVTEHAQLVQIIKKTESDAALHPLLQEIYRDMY
# Peroxisome proliferator-activated receptor gamma (Homo sapiens), sequence (P37231 whole entry, looked up): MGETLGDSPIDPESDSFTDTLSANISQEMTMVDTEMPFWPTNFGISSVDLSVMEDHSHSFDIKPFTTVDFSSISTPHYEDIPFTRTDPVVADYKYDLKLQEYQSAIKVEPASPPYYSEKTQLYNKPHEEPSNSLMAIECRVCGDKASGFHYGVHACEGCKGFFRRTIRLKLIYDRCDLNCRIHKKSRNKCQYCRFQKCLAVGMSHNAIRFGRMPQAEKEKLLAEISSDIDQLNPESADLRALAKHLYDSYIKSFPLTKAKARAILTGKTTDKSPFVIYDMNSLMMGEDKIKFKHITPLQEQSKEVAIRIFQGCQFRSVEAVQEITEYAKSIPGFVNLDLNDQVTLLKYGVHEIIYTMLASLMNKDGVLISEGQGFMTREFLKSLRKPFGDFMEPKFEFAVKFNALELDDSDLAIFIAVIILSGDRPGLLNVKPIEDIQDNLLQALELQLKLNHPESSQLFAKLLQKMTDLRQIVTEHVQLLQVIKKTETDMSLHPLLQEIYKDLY
# Bile acid receptor (Homo sapiens), sequence (Q96RI1 whole entry, looked up): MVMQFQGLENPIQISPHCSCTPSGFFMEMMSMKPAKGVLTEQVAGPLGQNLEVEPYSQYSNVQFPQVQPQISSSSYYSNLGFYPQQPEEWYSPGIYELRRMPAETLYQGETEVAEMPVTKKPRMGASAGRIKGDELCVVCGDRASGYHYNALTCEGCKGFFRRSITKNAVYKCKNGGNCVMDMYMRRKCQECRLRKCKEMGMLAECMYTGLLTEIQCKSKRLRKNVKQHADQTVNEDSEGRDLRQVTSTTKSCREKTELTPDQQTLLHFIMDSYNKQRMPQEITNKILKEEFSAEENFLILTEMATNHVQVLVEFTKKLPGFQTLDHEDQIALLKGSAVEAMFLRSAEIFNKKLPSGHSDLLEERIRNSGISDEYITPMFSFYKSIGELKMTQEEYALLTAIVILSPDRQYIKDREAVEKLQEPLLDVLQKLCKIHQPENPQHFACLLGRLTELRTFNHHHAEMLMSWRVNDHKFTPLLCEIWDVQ
# Glucocorticoid receptor (Homo sapiens), sequence (P04150 whole entry, looked up): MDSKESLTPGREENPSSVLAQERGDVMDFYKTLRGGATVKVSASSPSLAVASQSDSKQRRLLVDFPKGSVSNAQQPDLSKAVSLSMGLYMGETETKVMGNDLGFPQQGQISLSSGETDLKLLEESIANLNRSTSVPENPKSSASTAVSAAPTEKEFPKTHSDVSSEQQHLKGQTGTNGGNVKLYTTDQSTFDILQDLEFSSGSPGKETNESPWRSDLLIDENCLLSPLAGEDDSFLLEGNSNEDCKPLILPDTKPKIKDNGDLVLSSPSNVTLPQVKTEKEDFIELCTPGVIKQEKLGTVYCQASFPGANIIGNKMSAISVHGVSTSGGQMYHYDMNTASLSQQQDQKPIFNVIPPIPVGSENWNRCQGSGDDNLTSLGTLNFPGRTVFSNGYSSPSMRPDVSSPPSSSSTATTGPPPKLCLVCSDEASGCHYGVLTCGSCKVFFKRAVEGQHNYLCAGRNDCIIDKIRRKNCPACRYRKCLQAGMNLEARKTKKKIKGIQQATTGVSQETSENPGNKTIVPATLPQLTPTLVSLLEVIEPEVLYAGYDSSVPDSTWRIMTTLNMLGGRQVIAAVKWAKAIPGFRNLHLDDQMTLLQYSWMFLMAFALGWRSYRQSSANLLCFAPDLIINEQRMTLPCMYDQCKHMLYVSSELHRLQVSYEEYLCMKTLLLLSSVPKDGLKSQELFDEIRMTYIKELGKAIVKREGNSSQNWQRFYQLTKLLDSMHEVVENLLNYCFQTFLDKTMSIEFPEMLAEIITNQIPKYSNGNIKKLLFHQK
# Peroxisome proliferator-activated receptor delta (Homo sapiens), sequence (Q03181 whole entry, looked up): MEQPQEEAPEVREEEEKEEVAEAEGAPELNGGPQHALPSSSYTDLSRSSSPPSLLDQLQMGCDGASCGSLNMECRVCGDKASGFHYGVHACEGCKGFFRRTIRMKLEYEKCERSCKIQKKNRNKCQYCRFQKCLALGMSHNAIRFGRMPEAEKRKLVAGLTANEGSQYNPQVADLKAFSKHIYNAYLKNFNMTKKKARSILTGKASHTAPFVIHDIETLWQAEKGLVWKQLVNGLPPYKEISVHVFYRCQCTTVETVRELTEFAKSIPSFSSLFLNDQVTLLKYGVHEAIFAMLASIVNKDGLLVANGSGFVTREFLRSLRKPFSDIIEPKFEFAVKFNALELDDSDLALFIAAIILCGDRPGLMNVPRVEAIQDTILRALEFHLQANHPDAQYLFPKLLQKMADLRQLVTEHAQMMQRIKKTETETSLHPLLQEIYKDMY
# Thyroid hormone receptor beta (Homo sapiens), sequence (P10828 whole entry, looked up): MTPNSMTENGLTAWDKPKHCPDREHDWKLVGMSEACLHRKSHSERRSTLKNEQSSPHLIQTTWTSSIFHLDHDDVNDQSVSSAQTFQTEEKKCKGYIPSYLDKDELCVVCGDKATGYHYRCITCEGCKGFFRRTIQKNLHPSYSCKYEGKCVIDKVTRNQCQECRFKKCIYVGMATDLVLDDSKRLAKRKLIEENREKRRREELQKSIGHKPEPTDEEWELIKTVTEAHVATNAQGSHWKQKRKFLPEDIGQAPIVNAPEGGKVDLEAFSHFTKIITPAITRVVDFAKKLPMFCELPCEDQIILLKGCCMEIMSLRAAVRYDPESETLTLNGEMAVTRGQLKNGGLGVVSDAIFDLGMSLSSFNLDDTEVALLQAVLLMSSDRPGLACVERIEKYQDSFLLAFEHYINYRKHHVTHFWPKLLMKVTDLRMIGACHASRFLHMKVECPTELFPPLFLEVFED
# Retinoic acid receptor RXR-alpha (Homo sapiens), sequence (P19793 whole entry, looked up): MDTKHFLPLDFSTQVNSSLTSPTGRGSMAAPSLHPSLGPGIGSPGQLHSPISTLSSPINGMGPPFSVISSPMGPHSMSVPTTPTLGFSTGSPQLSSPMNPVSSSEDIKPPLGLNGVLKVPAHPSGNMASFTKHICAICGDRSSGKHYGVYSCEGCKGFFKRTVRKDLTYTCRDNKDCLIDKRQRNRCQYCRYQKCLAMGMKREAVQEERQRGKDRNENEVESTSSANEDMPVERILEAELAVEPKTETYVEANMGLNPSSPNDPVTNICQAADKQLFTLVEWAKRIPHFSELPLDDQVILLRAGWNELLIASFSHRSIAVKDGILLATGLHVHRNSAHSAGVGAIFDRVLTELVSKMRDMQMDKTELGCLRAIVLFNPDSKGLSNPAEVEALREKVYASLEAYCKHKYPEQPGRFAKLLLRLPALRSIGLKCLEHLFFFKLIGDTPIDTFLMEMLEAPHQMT
smiles,measurement,setting,value
O=C1c2ccccc2C(=O)N1SC(Cl)(Cl)Cl,activation,[1],6.44% (inactive)
same,outcome,[2],inactive
same,activation,[3],-3.47% (inactive)
same,max response,[4],9.12% (inactive)
same,outcome,[5],inactive
Cc1ccc(-c2c(Cl)nc(C#N)n2S(=O)(=O)N(C)C)cc1,activation,[1],4.98% (inactive)
same,Potency,[6],inactive
same,outcome,[2],inactive
same,Potency,[7],28.2 µM (active)
same,activation,[8],2.86% (inactive)
same,activation,[3],12.8% (inactive)
same,max response,[4],15.7% (inactive)
same,max response,[9],-15.9% (inactive)
O=[N+]([O-])c1ccc(Oc2ccc(Cl)cc2Cl)cc1,activation,[10],-3.5% (inactive)
same,Potency,[11],inactive
same,outcome,[12],inactive
same,max response,[13],-2.51%
same,Potency,[14],inactive
same,Potency,[6],inactive
same,Potency,[15],inactive
same,Potency,[16],inactive
same,outcome,[2],inactive
same,Potency,[17],inactive
same,max response,[18],-7.09%
same,max response,[19],5.62% (inactive)
same,activity change % (negative = inhibition),[20],-8.47% (inactive)
same,Potency,[21],48.6 µM (active)
same,activation,[7],-0.909% (inactive)
same,activation,[8],-1.65% (inactive)
same,activation,[3],0.167% (inactive)
same,max response,[4],5% (inactive)
same,max response,[22],-3.33% (inactive)
same,max response,[9],-5.28% (inactive)
same,Potency,[23],inactive
same,max response,[24],6.97% (inactive)
